# Experimental data taken from PubChem BioAssay (NCATS).
# Results filed as inconclusive are left out. The source made the active and inactive calls. Unless noted, the call rests on the fitted dose curve; in most records, active means well fitted curve in the direction sought with a large enough effect; inconclusive means small, poorly fitted or top-dose-only effect, or another doubt; inactive means no such curve, though single readings can be large; an effect the other way counts as inactive or inconclusive.
# Tests used:
# [1] = target: Cytochrome P450 3A4 (Homo sapiens) (UniProt P08684); test: qHTS Assay for Activators of Cytochrome P450 3A4 (AID 885); further: nearly all actives have a fitted effect of over 65% in size
# Sequence of Cytochrome P450 3A4 (Homo sapiens) (P08684 whole entry, looked up): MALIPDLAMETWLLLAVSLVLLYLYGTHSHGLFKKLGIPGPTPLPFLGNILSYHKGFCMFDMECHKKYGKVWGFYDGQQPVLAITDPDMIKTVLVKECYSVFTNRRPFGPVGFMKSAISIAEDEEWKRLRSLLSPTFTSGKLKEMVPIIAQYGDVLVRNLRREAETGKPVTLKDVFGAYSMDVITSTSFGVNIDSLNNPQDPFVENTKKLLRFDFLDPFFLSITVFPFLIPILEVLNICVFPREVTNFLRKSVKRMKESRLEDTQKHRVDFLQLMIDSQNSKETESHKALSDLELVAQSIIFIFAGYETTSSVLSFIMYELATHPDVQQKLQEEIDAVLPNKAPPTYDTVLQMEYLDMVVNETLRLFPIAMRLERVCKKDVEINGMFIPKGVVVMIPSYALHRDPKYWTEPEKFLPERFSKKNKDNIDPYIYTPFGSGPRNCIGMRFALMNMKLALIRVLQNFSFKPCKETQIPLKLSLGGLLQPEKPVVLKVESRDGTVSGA
# Summary of the method: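 Luminescent readout of luciferin formed from 25 uM Luciferin-PPXE (KM level) by 20 nM CYP3A4 in 200 mM KPO4, with 60 min NADPH-driven reaction at room temperature after 10 min compound exposure. Ketoconazole (57 uM) defined 100% inhibition.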
# [2] = Cell Viability - LYMP2-003 (AID 965);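 further: potency means the concentration at half of the fitted maximal effect; cells exposed to compounds for 24 h before reading; nearly all actives have a fitted effect of over 50% in size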
# Summary of the method: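 Human lymphoblastoid LYMP2-003 cells, 2500/well, exposed to compounds for 24 h at 37 C in complete medium. Viability read as intracellular ATP by CellTiter-Glo luminescence; AC50 from Hill-equation fits of qHTS concentration-response data.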
# [3] = Cell Viability - LYMP2-005 (AID 967); further: potency means the concentration at half of the fitted maximal effect
# Summary of the method: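 Human lymphoblastoid LYMP2-005 cells, 2,500 per well in complete medium, rested 5 h at 37C then compound-treated 24 h at 37C. Intracellular ATP read by CellTiter-Glo luminescence after 30 min at room temperature; AC50 from Hill-equation fits of concentration-response data.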
# [4] = target: Bile acid receptor (Homo sapiens) (UniProt Q96RI1); test: qHTS assay for small molecule agonists of farnesoid X receptor signaling (AID 588527; calls by dose curve;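 further: series mostly up to about 77 µM; 0% = vehicle basal and 100% = reference agonist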); settings: HEK293T FXR-UAS-bla, beta-lactamase ratio, 16 h; activation: stronger effect = higher value
# Sequence of Bile acid receptor (Homo sapiens) (Q96RI1 whole entry, looked up): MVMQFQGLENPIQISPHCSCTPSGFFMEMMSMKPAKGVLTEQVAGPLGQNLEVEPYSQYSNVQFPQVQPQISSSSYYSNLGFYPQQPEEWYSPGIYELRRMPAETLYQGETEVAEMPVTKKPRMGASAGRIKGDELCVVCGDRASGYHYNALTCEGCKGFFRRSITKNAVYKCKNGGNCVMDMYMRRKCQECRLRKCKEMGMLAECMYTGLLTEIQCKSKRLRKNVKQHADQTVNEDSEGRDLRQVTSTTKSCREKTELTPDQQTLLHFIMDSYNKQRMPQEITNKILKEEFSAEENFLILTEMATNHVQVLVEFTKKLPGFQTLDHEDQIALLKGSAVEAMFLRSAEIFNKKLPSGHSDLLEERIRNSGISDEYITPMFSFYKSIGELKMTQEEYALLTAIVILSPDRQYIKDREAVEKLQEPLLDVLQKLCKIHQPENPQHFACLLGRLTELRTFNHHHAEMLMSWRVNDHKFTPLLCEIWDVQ
# Summary of the method: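 Agonist-mode beta-lactamase reporter in GeneBLAzer FXR-UAS-bla HEK293T cells, titration up to 92 uM, 16 h exposure at 37 C, CCF4 fluorescence. Response scaled to DMSO (0%) and 100 uM chenodeoxycholic acid (100%), then Hill-fitted for EC50 and efficacy.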
# [5] = target: Peroxisome proliferator-activated receptor delta (Homo sapiens) (UniProt Q03181); test: qHTS assay for small molecule agonists of peroxisome proliferator-activated receptor delta signaling (AID 588534; calls by dose curve;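 further: 0% = DMSO basal wells and 100% = positive control agonist at 10 µM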)
# Sequence of Peroxisome proliferator-activated receptor delta (Homo sapiens) (Q03181 whole entry, looked up): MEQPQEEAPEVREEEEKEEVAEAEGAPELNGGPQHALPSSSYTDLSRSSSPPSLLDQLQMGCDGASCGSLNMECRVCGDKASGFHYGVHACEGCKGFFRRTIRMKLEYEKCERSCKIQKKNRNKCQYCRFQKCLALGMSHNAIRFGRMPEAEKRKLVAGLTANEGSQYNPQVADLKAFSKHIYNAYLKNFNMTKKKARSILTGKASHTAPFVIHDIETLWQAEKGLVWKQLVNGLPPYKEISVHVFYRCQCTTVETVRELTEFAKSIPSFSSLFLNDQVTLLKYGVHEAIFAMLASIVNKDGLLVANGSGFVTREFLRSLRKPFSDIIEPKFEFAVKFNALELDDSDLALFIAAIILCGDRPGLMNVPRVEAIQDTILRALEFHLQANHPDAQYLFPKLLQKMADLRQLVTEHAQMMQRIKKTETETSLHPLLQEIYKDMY
# Summary of the method: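 Titration series tested in agonist mode on beta-lactamase reporter cells; 18 hrs at 37 C after a 5 hr pre-incubation. Readout: CCF4 fluorescence, 2 hrs RT. Hill equation gives EC50 and maximal response.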
# [6] = target: Vitamin D3 receptor (Homo sapiens) (UniProt P11473); test: qHTS assay for small molecule agonists of vitamin D receptor signaling (AID 588543; calls by dose curve;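 further: 0% = DMSO basal and 100% = reference agonist control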)
# Sequence of Vitamin D3 receptor (Homo sapiens) (P11473 whole entry, looked up): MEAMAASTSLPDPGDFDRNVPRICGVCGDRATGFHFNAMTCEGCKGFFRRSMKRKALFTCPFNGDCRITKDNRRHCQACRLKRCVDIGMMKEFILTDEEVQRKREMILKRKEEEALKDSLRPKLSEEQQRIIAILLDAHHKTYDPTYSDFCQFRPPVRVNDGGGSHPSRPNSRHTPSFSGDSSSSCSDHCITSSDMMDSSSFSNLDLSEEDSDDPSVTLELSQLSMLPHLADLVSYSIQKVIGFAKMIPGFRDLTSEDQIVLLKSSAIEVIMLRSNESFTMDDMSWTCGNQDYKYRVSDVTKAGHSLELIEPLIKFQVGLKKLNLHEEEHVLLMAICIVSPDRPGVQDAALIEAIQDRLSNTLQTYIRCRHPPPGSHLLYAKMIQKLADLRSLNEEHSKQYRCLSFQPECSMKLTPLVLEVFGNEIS
# Summary of the method: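 VDR-UAS-bla HEK293T cells, 2000/well, 2% charcoal-stripped FBS; compound titration 16 h at 37 C; CCF4 beta-lactamase ratio read. Normalized to 50 nM 1-alpha,25-dihydroxyvitamin D3 (100%) and DMSO; Hill fit gives EC50, efficacy.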
# [7] = qHTS assay for small molecule activators of the nuclear factor-kappa B (NF-kB) signaling pathway (AID 651749; active means well fitted activation curve with a large enough effect in the signal ratio; the % refers to the signal ratio; further: series mostly up to about 77 µM; % of control where 0% means no effect); settings: NF-kB-bla ME-180 cells, beta-lactamase FRET ratio, 16 h; activation: stronger effect = higher value
# Summary of the method: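 Beta-lactamase reporter expression, controlled by NF-kB response elements in ME-180 cells, was quantified fluorometrically via FRET disruption; cells at 2,000/well had been incubated with 23 nL test compound for 16 hr.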
# [8] = qHTS assay for environmental chemicals that activate the Aryl hydrocarbon Receptor (AhR) signaling pathway (AID 651777); settings: 1A2-DRE human hepatoma cells, luciferase, 24 h; activation: stronger effect = higher value; further: nearly all actives have a fitted effect of over 15% in size; further: potency means the concentration at half of the fitted maximal effect; on activation: % of control where 0% means no effect
# Summary of the method: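 Concentration–response screening used 1,200 1A2-DRE cells per well, 24 hr compound exposure (37 C, 5% CO2), and One-Glo luminescence as the AhR-driven CYP1A2 reporter signal.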
# [9] = target: Peroxisome proliferator-activated receptor alpha (Homo sapiens) (UniProt Q07869); test: qHTS assay for small molecule agonists of the peroxisome proliferator-activated receptor alpha (PPARalpha) signaling pathway (AID 651778); settings: PathHunter PPARalpha complementation, chemiluminescence, 6 h; max response: stronger effect = higher value; further: % of control where 0% means no effect
# Sequence of Peroxisome proliferator-activated receptor alpha (Homo sapiens) (Q07869 whole entry, looked up): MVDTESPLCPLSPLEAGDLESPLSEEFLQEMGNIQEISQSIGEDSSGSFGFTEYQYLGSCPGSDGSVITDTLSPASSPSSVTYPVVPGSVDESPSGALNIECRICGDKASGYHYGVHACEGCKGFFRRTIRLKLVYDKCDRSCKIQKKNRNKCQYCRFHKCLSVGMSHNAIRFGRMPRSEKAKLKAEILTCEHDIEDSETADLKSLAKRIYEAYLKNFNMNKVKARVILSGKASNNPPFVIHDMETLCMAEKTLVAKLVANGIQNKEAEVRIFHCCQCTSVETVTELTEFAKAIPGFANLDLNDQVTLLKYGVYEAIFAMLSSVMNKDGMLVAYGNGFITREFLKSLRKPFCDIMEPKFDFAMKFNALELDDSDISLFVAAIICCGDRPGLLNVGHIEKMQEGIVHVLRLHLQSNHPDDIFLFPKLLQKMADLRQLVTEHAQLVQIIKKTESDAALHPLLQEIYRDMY
# Summary of the method: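 Cells plated at 2,000/well and held overnight at 37 C, 5% CO2, then compound added by pin tool for 6 hr; after PathHunter detection reagent and 60 min at room temperature, chemiluminescence from enzyme complementation was read.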
# [10] = qHTS assay for small molecule activators of the human pregnane X receptor (PXR) signaling pathway (AID 720659; call rule not given here; further: 0% is about no effect)
# [11] = target: Glucocorticoid receptor (Homo sapiens) (UniProt P04150); test: qHTS assay for small molecule agonists of glucocorticoid receptor signaling (AID 588532; active means well fitted curve in the direction sought with a large enough effect in the signal ratio, with a control signal flat; the % refers to the signal ratio;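 further: 100% = dexamethasone at 0.1 µM and 0% = DMSO only wells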); settings: HeLa MMTV-bla, beta-lactamase ratio, agonist, 18 h; activation: stronger effect = higher value, percent of dexamethasone control, DMSO zero
# Sequence of Glucocorticoid receptor (Homo sapiens) (P04150 whole entry, looked up): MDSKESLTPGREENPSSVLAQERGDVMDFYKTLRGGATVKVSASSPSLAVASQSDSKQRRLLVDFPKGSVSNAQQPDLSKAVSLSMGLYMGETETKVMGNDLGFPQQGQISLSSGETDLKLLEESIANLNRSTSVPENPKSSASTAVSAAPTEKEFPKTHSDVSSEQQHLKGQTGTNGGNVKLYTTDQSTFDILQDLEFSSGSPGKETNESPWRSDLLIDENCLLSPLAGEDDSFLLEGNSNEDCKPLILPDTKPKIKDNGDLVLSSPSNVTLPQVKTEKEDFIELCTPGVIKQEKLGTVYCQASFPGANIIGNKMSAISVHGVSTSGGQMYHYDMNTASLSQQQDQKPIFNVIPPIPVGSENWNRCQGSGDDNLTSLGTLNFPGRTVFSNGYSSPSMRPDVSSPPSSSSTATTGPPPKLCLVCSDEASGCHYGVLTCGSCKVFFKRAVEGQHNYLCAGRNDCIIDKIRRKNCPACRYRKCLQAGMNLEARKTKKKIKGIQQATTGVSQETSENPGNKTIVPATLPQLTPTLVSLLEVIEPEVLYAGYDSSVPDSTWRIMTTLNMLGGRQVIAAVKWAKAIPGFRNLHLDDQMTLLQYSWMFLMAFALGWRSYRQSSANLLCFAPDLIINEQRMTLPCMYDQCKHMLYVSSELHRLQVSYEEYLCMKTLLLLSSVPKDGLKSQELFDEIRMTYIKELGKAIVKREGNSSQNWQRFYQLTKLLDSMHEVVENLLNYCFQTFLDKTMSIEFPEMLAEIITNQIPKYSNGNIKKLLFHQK
# Summary of the method: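 Titration series, up to 92 uM, applied to GRE-bla HeLa cells for 18 h at 37 C. Detection by CCF4 FRET substrate after 2 h at RT.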
# [12] = target: Glucocorticoid receptor (Homo sapiens) (UniProt P04150); test: qHTS assay for small molecule antagonists of glucocorticoid receptor signaling (AID 588533; active means well fitted inhibition curve with a large enough effect in the signal ratio, with a control signal flat, not every such curve was filed as active; the % refers to the signal ratio;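 further: cells stimulated with 2 nM dexamethasone as agonist; on the % scale 0 is the no-effect control and ±100 the full control effect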)
# Summary of the method: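 Antagonist-mode qHTS: compound titrations added to GRE-bla HeLa cells, then dexamethasone 2 nM final; 18 h, 37 C. CCF4 FRET fluorescence normalized to dexamethasone and DMSO; IC50 from Hill fit.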
# [13] = qHTS assay for small molecule antagonists of peroxisome proliferator-activated receptor delta signaling (AID 588535; active means well fitted inhibition curve with a large enough effect in the signal ratio, with a control signal flat, not every such curve was filed as active; the % refers to the signal ratio;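 on max response: cells co-treated with a PPAR-delta agonist as stimulator during compound exposure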); settings: HEK293T PPARd-UAS-bla, beta-lactamase FRET ratio, 18 h; 460 nm channel
# Summary of the method: (§1)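 Compounds tested in titration on PPAR-delta-UAS-bla HEK293T cells grown in charcoal/dextran-stripped serum (2%); beta-lactamase activity read via CCF4 emission at 460 and 530 nm.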
# [14] = target: Peroxisome proliferator-activated receptor delta (Homo sapiens) (UniProt Q03181); test: as above
# Summary of the method: as §1
# [15] = target: Peroxisome proliferator-activated receptor gamma (Homo sapiens) (UniProt P37231); test: qHTS assay for small molecule agonists of peroxisome proliferator-activated receptor gamma signaling (AID 588536; active means well fitted curve in the direction sought with a large enough effect in the signal ratio, with a control signal flat, not every such curve was filed as active; the % refers to the signal ratio;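 further: 0% = DMSO basal wells and 100% = rosiglitazone at 2 µM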)
# Sequence of Peroxisome proliferator-activated receptor gamma (Homo sapiens) (P37231 whole entry, looked up): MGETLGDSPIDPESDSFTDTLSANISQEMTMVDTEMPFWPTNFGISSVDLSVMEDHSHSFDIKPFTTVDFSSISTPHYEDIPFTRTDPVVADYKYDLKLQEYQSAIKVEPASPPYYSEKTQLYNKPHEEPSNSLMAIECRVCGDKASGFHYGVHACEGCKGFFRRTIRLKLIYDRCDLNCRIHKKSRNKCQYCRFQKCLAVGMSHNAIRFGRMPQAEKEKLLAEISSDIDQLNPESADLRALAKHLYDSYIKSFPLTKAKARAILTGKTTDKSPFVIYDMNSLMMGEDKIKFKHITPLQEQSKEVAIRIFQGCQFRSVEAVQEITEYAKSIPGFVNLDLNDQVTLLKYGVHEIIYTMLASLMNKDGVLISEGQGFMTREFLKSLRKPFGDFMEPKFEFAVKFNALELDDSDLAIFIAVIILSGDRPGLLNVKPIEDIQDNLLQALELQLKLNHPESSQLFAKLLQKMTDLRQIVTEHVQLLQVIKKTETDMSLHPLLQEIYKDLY
# Summary of the method: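 This is an agonist-mode beta-lactamase reporter assay in HEK293 PPAR-gamma-UAS-bla cells with 1% charcoal/dextran FBS. Compound titrations ran 16 h at 37 C before CCF4 detection. EC50 and efficacy are Hill fits scaled to 2 uM rosiglitazone (100%) and DMSO basal.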
# [16] = target: Peroxisome proliferator-activated receptor gamma (Homo sapiens) (UniProt P37231); test: qHTS assay for small molecule antagonists of peroxisome proliferator-activated receptor gamma signaling (AID 588537; active means well fitted inhibition curve with a large enough effect in the signal ratio, with a control signal flat, not every such curve was filed as active; the % refers to the signal ratio;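 further: reporter cells co-stimulated with 50 nM rosiglitazone agonist during compound treatment; % of control where 0% means no effect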)
# Summary of the method: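 HEK293 cells, PPAR-gamma-UAS-bla, 3000/well. Pre-incubation 6-6.5 h, 37 C. Compound titration with rosiglitazone 50 nM final, 16 h. CCF4 dye, 2 h RT, dual-emission fluorescence.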
# [17] = target: Vitamin D3 receptor (Homo sapiens) (UniProt P11473); test: qHTS assay for small molecule antagonists of vitamin D receptor signaling (AID 588541; calls by dose curve;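 further: receptor activated by calcitriol during compound treatment; series mostly up to about 77 µM; on the % scale 0 is the no-effect control and ±100 the full control effect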)
# Summary of the method: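 VDR-UAS-bla HEK293T cells (2000/well, 2% charcoal-stripped FBS) were treated with titrated compounds plus 1-alpha,25-dihydroxyvitamin D3 (50 nM or 3 nM final) for 16 h at 37 C. CCF4 beta-lactamase fluorescence was read; Hill fits gave IC50.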
# [18] = qHTS assay for small molecule agonists of retinoid X receptor alpha signaling (AID 588544; calls by dose curve;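 on activation: 0% = DMSO basal wells and 100% = reference agonist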); settings: HEK293T RXRa-UAS-bla, beta-lactamase reporter, 18 h; 530 nm emission
# [19] = target: Retinoic acid receptor RXR-alpha (Homo sapiens) (UniProt P19793); test: as above
# [20] = target: Thyroid hormone receptor beta (Homo sapiens) (UniProt P10828); test: qHTS assay for small molecule agonists of thyroid hormone receptor beta signaling (AID 588545; calls by dose curve;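 further: 0% = DMSO only and 100% = 10 nM T3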)
# Sequence of Thyroid hormone receptor beta (Homo sapiens) (P10828 whole entry, looked up): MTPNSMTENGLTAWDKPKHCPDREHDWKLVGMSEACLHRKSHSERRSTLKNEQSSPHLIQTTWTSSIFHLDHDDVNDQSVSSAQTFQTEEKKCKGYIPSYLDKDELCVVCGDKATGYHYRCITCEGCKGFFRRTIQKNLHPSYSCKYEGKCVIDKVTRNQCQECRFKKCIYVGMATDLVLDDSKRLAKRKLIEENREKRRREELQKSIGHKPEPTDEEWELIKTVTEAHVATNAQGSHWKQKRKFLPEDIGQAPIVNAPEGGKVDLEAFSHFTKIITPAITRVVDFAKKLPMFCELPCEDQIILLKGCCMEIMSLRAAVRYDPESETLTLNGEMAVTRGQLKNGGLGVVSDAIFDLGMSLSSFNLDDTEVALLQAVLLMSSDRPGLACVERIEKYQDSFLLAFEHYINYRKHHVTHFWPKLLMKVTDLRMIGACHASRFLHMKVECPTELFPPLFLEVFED
# Summary of the method: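 TR-UAS-bla-GripTite HEK 293 cells in medium with 2% charcoal/dextran FBS, 0.1 mM NEAA and 1 mM sodium pyruvate were treated with titrated compounds for 18 hrs at 37 C. Beta-lactamase reporter was read with CCF4 dye (ex 405, em 460/530 nm); EC50 from Hill fits.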
# [21] = target: Thyroid hormone receptor beta (Homo sapiens) (UniProt P10828); test: qHTS assay for small molecule antagonists of thyroid hormone receptor beta signaling (AID 588547; active means well fitted inhibition curve with a large enough effect in the signal ratio, with a control signal flat, not every such curve was filed as active; the % refers to the signal ratio;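 further: cells stimulated with 0.4 nM T3 agonist during compound exposure; series mostly up to about 77 µM; on the % scale 0 is the no-effect control and ±100 the full control effect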); settings: TR-UAS-bla HEK293, beta-lactamase ratio, antagonist mode, 18 h
# Summary of the method: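 TR-UAS-bla GripTite HEK293 cells in 2% charcoal/dextran FBS medium were preincubated 4 h at 37 C, given compound (0.59 nM to 92 uM) plus 0.4 nM T3 (final) for 18 h, then CCF4 for 2 h at RT; Hill fit gave IC50.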
# [22] = qHTS assay for small molecule activators of the p53 signaling pathway (AID 651743; active means well fitted activation curve with a large enough effect in the signal ratio, not every such curve was filed as active; the % refers to the signal ratio; further: series mostly up to about 92 µM; % of control where 0% means no effect); settings: HCT-116 p53RE-bla, beta-lactamase FRET ratio, 16 h; activation: stronger effect = higher value
# Summary of the method: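 Here HCT-116 cells with an integrated p53-responsive beta-lactamase gene were incubated with compounds (16 hours, 37 C) after a 5-hour plating period; beta-lactamase activity was detected as fluorescence intensity via B/G FRET substrate.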
# [23] = qHTS assay for small molecule agonists of the antioxidant response element (ARE) signaling pathway measured by Nrf2-dependant transcriptional activity (AID 720636; active means well fitted curve in the direction sought with a large enough effect in the repeat runs; an effect the other way counts as inactive or inconclusive; further: potency means the concentration at half of the fitted maximal effect; on activation: % of control where 0% means no effect)
# Summary of the method: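 Attachment 6 hr at 37 C, then compound versus DMSO vehicle for 16 hr in ARE-luc HepG2 cells (1% dialyzed FBS); luminescence recorded 30 min after ONE-Glo addition at room temperature.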
# [24] = qHTS assay for small molecule agonists of the antioxidant response element (ARE) signaling pathway measured by Nrf2-dependant transcriptional activity - cell viability counter screen (AID 720653; active means well fitted curve in the direction sought with a large enough effect in the repeat runs; an effect the other way counts as inactive or inconclusive; further: on the % scale 0 is the no-effect control and ±100 the full control effect); settings: ARE-bla HepG2 viability, CellTiter-Glo ATP luminescence, 16 h; max response: stronger effect = lower value
# Summary of the method: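 ARE-bla HepG2 cells (2,000/well) rested 5 hrs at 37C/5% CO2, then exposed to compounds in DMSO for 16 hrs. Viability was read in the same wells as intracellular ATP by luminescence, 30 min at room temperature after reagent addition.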
# [25] = qHTS assay for cell viability of HEK293 cells (AID 743288); settings: ATP luminescence (CellTiter-Glo), 18 h; max response: stronger effect = lower value; further: on the % scale 0 is the no-effect control and ±100 the full control effect; nearly all actives have a fitted effect of over 50% in size
# Summary of the method: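 Steps: plate 2,000 parental HEK293 cells per well; incubate ≥5 h, 37 C; add compounds in DMSO; incubate 18 h, 37 C; add CellTiter-Glo; wait 30 min at room temperature; read luminescence.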
# [26] = qHTS assay for cell viability of the p53RE-bla HCT-116 cell line (AID 743292); further: on the % scale 0 is the no-effect control and ±100 the full control effect; nearly all actives have a fitted effect of over 55% in size
# Summary of the method: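 Compound-exposed HCT-116 (p53RE-bla) cells, 4,000 per well, were kept 16 h at 37 C following a 5 h preincubation. Cell number was estimated from total ATP by CellTiter-Glo luminescence read after 30 min at room temperature.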
# [27] = target: Nuclear receptor subfamily 1 group I member 2 (Rattus norvegicus) (UniProt Q9R1A7); test: qHTS assay for small molecule activators of the rat pregnane X receptor (rPXR) signaling pathway (AID 651751; call rule not given here; further: 0% is about no effect); settings: rPXR reporter cells, luciferase (One-Glo), 24 h
# [28] = target: Nuclear receptor ROR-gamma (Homo sapiens) (UniProt P51449); test: qHTS assay for small molecule antagonists of the retinoid-related orphan receptor gamma (ROR-gamma) signaling pathway (AID 651802); further: potency means the concentration at half of the fitted maximal effect; nearly all actives have a fitted effect of over 60% in size
# Sequence of Nuclear receptor ROR-gamma (Homo sapiens) (P51449 whole entry, looked up): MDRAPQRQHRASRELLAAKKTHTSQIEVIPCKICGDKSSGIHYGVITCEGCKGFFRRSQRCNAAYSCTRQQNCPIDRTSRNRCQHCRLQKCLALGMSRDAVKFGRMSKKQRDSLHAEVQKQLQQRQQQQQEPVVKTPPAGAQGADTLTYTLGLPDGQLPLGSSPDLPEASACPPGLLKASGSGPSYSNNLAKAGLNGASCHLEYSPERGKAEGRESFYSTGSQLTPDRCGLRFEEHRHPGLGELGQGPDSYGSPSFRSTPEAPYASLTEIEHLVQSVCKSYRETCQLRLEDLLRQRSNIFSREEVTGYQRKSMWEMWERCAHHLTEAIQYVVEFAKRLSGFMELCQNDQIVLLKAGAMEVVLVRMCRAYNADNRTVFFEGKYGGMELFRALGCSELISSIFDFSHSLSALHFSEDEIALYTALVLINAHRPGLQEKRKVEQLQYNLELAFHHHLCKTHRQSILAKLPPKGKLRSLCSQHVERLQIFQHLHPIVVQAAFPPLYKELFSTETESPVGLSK
# Summary of the method: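 Luciferase read-out: ONE-Glo luminescence after 30 min at room temperature, following 16hr doxycycline induction at 37C, 5% CO2 of CHO cells with TET-inducible ROR and RORE-LUC reporter; decreased luminescence = reduced reporter activity.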
# [29] = qHTS assay for small molecule agonists of the antioxidant response element (ARE) signaling pathway (AID 651741; active means well fitted activation curve with a large enough effect in the signal ratio; the % refers to the signal ratio; further: potency means the concentration at half of the fitted maximal effect)
# Summary of the method: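 Beta-lactamase reporter expression driven by the antioxidant response element in HepG2 cells was detected by fluorescence with LiveBLAzer B/G FRET substrate (2 h, room temperature) following 16 h compound treatment at 37 C.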
compound,measurement,setting,value
Nc1ccc(-c2ccc(N)c(O)c2)cc1O,Potency,[1],inactive
same,Potency,[2],50.1 µM (active)
same,Potency,[3],50.1 µM (active)
same,activation,[4],-0.21% (inactive)
same,outcome,[5],inactive
O=C1c2ccccc2C(=O)N1SC(Cl)(Cl)Cl,activation,[4],6.44% (inactive)
same,outcome,[6],inactive
same,activation,[7],3.09% (inactive)
same,activation,[8],-3.47% (inactive)
same,max response,[9],9.12% (inactive)
same,outcome,[10],inactive
C1=Cc2cccc3cccc1c23,activation,[11],-9.46% (inactive)
same,Potency,[12],inactive
same,outcome,[5],inactive
same,max response,[13],-1.47%
same,Potency,[14],inactive
same,Potency,[15],inactive
same,Potency,[16],inactive
same,Potency,[17],inactive
same,outcome,[6],inactive
same,max response,[18],-12.5%
same,Potency,[19],inactive
same,Potency,[20],inactive
same,activity change % (negative = inhibition),[21],1.99% (inactive)
same,activation,[22],-6.25% (inactive)
same,activation,[7],0.838% (inactive)
same,activation,[8],0.26% (inactive)
same,max response,[9],3.92% (inactive)
same,Potency,[23],inactive
same,max response,[24],-6.24% (inactive)
same,max response,[25],-13.5% (inactive)
same,Potency,[26],inactive
same,max response,[27],3.17% (inactive)
CC(C)(C)C(=O)C1C(=O)c2ccccc2C1=O,activation,[4],1.07% (inactive)
same,Potency,[28],21.1 µM (active)
c1ccc2cc3c(ccc4ccccc43)cc2c1,activation,[4],2.13% (inactive)
same,Potency,[29],12.2 µM (active)
same,Potency,[8],22.4 µM (active)
same,Potency,[23],30.6 µM (active)
